Source: PubChem BioAssay (NCATS)
Records with an inconclusive call do not appear. A number with no mark means an inactive call. The source made the active and inactive calls. Calls come from the whole dose curve; as a rule, active = well fitted curve in the direction sought with a large enough effect; inconclusive = small, poorly fitted or top-dose-only effect, or another doubt; inactive = no such curve, though single readings can be large; an effect the other way counts as inactive or inconclusive.

Assay: qHTS Screen of the MIPE 4.0 Collection Against Ewings Sarcoma (TC71) (AID 1259253); note: nearly all actives have a fitted effect of over 40% in size; note: potency is the fitted concentration of half-maximal effect;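 for viability (% of DMSO): 100% = DMSO-treated cells and 0% = medium-only wells without cells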
Conditions: TC71 Ewing sarcoma viability, CellTiter-Glo, 48 h; series mostly up to 45.8 µM; viability (% of DMSO): at the top concentration
Source text: There is a large unmet medical need for treatments for Ewing sarcoma, a pediatric sarcoma. We sought to identify compounds that inhibited Ewing sarcoma cells in vitro with the goal to then test promising drugs in two drug combinations in vitro to look for synergistic drug combinations. Promising combinations would then proceed to additional validation, including in vivo testing.
Using the NCATS developed oncology compound library called the Mechanism of Interrogation Plate (MIPE), four Ewing sarcoma cell lines were evaluated (TC32, TC71, RDES, EW8). Compounds, in a 12-point titration series, were incubated with cells for 48 hours and the read out was cell viability (CellTiter-Glo from Promega). These initial experiments were used to select appropriate concentrations of each single agent for subsequent two-drug matrix combinations such that the concentrations in the matrices would span both activity and non-activity.
Cells, in the log phase of growth, were seeded in 5 uL of RPMI plus 5% FBS, […] L-glutamine, 100 U/ml penicillin and 100 ug/ml streptomycin into 1536-well solid-bottom white tissue culture treated Greiner Bio One Plates (789173-F) using a MultiDrop Combi (Thermofisher Scientific) dispenser and a small sterile cassette. One column was media alone to be used as a :"no cells" control. The plates were then covered with sterilized stainless steel gasketed lids from Kalypsys. After allowing cells to attach for 4 hours, 23 nL of test compound or control (negative control DMSO and positive control 9.2 uM Bortezomib-final) were added from a 1536-well polypropylene compound source plate to each well using a 1536 head pin tool from Kalypsys. Cells were then incubated for 48 hours at 37C, 95% relative humidity and 5% CO2. After 48 hours, plates were removed from the incubator and 3 uL of CellTiter-Glo (Promega) was added using an Aurora Flying Reagent Dispenser Bioraptor. Plates were incubated at room temperature for 10 minutes prior to reading the luminescence on the Viewlux (PerkinElmer). The relative luciferase units are used to calculate the percent activity using the activity of DMSO in the cells and no cells columns for normalization of no inhibition and full inhibition respectively.
For `COc1ccc(C(=O)N2CCCC2=O)cc1`, the “viability (% of DMSO)” value was 117%. For `C[C@@H]1C[C@@H]([C@H](O)CC2CC(=O)NC(=O)C2)C(=O)[C@@H](C)C1`, the Potency was 235 nM (active). With `COC(=O)C1=CCCN(C)C1` the “viability (% of DMSO)” value was 91.8%. With `O=C(O)c1nn(Cc2ccc(Cl)cc2Cl)c2ccccc12` the “viability (% of DMSO)” value was 120%.

Assay: qHTS Screen of the MIPE 4.0 Collection Against Ewings Sarcoma (EW8) (AID 1259255); note: nearly all actives have a fitted effect of over 35% in size; note: potency is the fitted concentration of half-maximal effect;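 for viability: 100% = DMSO-treated cells and 0% = medium-only wells without cells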
Conditions: EW8 Ewing sarcoma viability, CellTiter-Glo, 48 h; series mostly up to 45.8 µM; viability: at the top concentration
How it was run: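 Viability screen: 48 h incubation at 37C, 95% humidity, 5% CO2 with serially titrated compound, followed by CellTiter-Glo readout.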
For `COc1ccc(C(=O)N2CCCC2=O)cc1`, the “viability” value was 108%. In the case of `C[C@@H]1C[C@@H]([C@H](O)CC2CC(=O)NC(=O)C2)C(=O)[C@@H](C)C1`, the Potency is reported as 148 nM (active). In the case of `O=C(O)c1nn(Cc2ccc(Cl)cc2Cl)c2ccccc12`, the “viability” value is reported as 112%.

Assay: qHTS assay to identify small molecule inhibitors of chordoma cells - UCH-1 (AID 1259355); note: % is set by controls: 0 for no effect and ±100 for the full control effect; nearly all actives have a fitted effect of over 55% in size
Conditions: UCH-1 chordoma viability, CellTiter-Glo, 48 h, combination; series mostly up to 46.1 µM; activity, negative = inhibition: at the top concentration
How it was run: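 Cells (800/well) were seeded and left overnight at 37 C, 5% CO2, then treated with drugs at 15 concentrations plus a combination mix of auranofin, camptothecin, doxorubicin, rubitecan and topotecan. Viability after 48hr was read by CellTiter-Glo luminescence.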
In the case of `COc1ccc(C(=O)N2CCCC2=O)cc1`, the “activity, negative = inhibition” value is reported as 15.5%. In the case of `COC(=O)C1=CCCN(C)C1`, the “activity, negative = inhibition” value is reported as -7.02%. With `O=C(O)c1nn(Cc2ccc(Cl)cc2Cl)c2ccccc12` the “activity, negative = inhibition” value was -4.4%.

Assay: qHTS assay to identify small molecule inhibitors of chordoma cells - UCH-2 (AID 1259356); note: % is set by controls: 0 for no effect and ±100 for the full control effect
Conditions: UCH-2 chordoma viability, CellTiter-Glo ATP luminescence, 48 h; series mostly up to 46.1 µM; activity change, negative = inhibition: at the top concentration
For `COc1ccc(C(=O)N2CCCC2=O)cc1`, the “activity change, negative = inhibition” value was -9.79%. In the case of `COC(=O)C1=CCCN(C)C1`, the “activity change, negative = inhibition” value is reported as -15.3%. In the case of `O=C(O)c1nn(Cc2ccc(Cl)cc2Cl)c2ccccc12`, the “activity change, negative = inhibition” value is reported as 11.9%.
